# FUS suppressor = suppressors of FUS proteinopathy in yeast; Potency, µM (doses to about 76.6 µM), actives largely listed as activators; AID 1347120; 0.24% of 390,000 active; S. cerevisiae FUS-expressing, growth rescue, OD600, 24 h;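 note: plate controls were DMSO vehicle for no effect and reference control for full effect; nearly all actives have a fitted effect of over 55% in size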
#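 Steps: raffinose overnight preculture; dilution to OD 0.005 in 2% galactose minimal medium; compound addition (concentration series); 24hr at 30C, 99% humidity; absorbance read at 600 nm.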
# Abeta yeast res = restores growth of yeast expressing A-beta42 peptide. AID 1347071. Potency, µM (highest dose often 46.1 µM), actives largely listed as activators. yeast expressing A-beta42, growth rescue, OD600, 48 h; response scale: 0% DMSO, 100% iron-clioquinol control. 0.063% of 410,000 active; note: nearly all actives have a fitted effect of over 55% in size
#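 Yeast growth medium received pinned compounds, then yeast cells expressing toxic A-beta were added; plates incubated at 30 C for 48 hr. Growth read as absorbance at 600 nm, normalized to DMSO and equimolar FeCl3 plus clioquinol controls.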
# aSyn rescue = alpha-synuclein toxicity inhibition in yeast | Yeast expressing alpha-synuclein, growth rescue, BacTiter-Glo, 24 h | Potency, µM (top dose mostly 46.1 µM), for inactives: top-dose growth rescue (activation), most hits filed as activators | 0.14% of 370,000 active; note: % of control where 0% means no effect; nearly all actives have a fitted effect of over 65% in size
#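 Screening used galactose-induced yeast with toxic alpha-synuclein levels, exposed to compound for 24 hr at 30 deg C. Cell growth, read with BacTiter-Glo luminescence, gave the measured signal.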
# TDP-43 yeast inh = inhibitors of TDP-43 toxicity in yeast. 1.8% of 410,000 active. TDP-43 expressing yeast growth rescue, BacTiter-Glo, 24 h. Potency, µM (series often up to 46.1 µM), for inactives: top-dose growth rescue (activation), hits mostly activators; note: % of control where 0% means no effect; nearly all actives have a fitted effect of over 50% in size
#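 Growth rescue of TDP-43-toxic yeast measured as ATP luminescence (BacTiter-Glo). Cells grown to mid-log in raffinose, induced in galactose at OD600=0.02, exposed to compound 24 hr at 30 deg C.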
# * hit, by the source's call; i = inactive; ? = inconclusive; . = no result shown; [ ] = dose if it differs, or a comment. The list is not random: actives were taken first. Their share in the collection is about 2.1%. Calls come from the whole dose curve; as a rule, active = well fitted curve in the direction sought with a large enough effect; inconclusive = small, poorly fitted or top-dose-only effect, or another doubt; inactive = no such curve, though single readings can be large; an effect the other way counts as inactive or inconclusive. Potency is the fitted concentration of half-maximal effect.
SMILES,FUS suppressor,Abeta yeast res,aSyn rescue,TDP-43 yeast inh
Cc1ccc(NC(=O)C2CCN(c3nc(-c4ccc(C(C)C)cc4)no3)CC2)c(Cl)c1,i,i,.,0%
Cc1ccc(C)c(N2CCN(C(=O)c3ccc(CS(=O)Cc4ccc(Cl)cc4)o3)CC2)c1 (stereo unspecified),?,i,?,?
COc1ccc(-n2c(C)cc(C3=NNC(=NC4CC4)SC3)c2C)cc1,16µM*,i,-8%,25%
Cc1ccc2oc(/N=C(\N)NC(=O)C(C)(C)C)nc2c1,i,i,0%,-9%
COc1cccc(CC(=O)OC(C)C(=O)Nc2ccc(Cl)cn2)c1 (stereo unspecified),i,i,-4%,0%
O=C(OCc1c(Cl)cccc1Cl)c1cccnc1Cl,i,i,7%,13µM*
Cc1cc(NC(=O)COC(=O)C2COc3ccccc3O2)no1 (stereo unspecified),i,i,3%,12%
CC(C)c1ccc(C2=CC(c3cccc(Cl)c3)n3ncnc3N2)cc1 (stereo unspecified),i,i,.,13µM*
CCn1cc(C(=O)NCc2ccco2)c(=O)c2cc(S(=O)(=O)N3CCc4ccccc4C3)ccc21,6.3µM*,i,2%,-13%
COc1ccc(S(=O)(=O)Nc2ccc3oc4c(c3c2)CCCC4)cc1,i,i,.,35µM*
O=[N+]([O-])c1cccc(S(=O)(=O)NCC2CC3CCC2C3)c1 (stereo unspecified),i,i,15%,11µM*
CCOc1ccc(C(=O)Nc2ccccc2CC)cc1[N+](=O)[O-],i,?,-2%,28µM*
Cc1ccc(SCC(=O)OC(C)C(=O)N2CCc3ccccc32)cc1 (stereo unspecified),i,i,1%,-2%
COc1cccc2c1O/C(=N\O)C(C(=O)Nc1cccc(C)c1C)C2 (stereo unspecified),i,i,1%,-4%
CCCC(C)NC(=O)COC(=O)c1ccc2c(c1)C(=O)N(Cc1ccco1)C2=O (stereo unspecified),i,i,3%,-18%
Cc1ccc(Cn2c(Cc3ccccc3)nc3ccccc32)cc1,i,i,-13%,-6%
C=CCn1c(Sc2ncc([N+](=O)[O-])s2)n[nH]c1=O,i,i,2%,13µM*
COc1ccccc1Cn1c(/C=C/c2ccccc2)nc2ccccc21,.,i,-29%,20µM*
Cc1cc(OCc2cc(C(=O)NC(C)c3cnn(C)c3)no2)cc(C)c1Cl (stereo unspecified),i,i,?,32µM*
CC(=O)NC(C)(c1ccccc1)c1nc(-c2cncnc2)cs1 (stereo unspecified),i,i,-31%,5%
Cc1cccc(OCC(=O)Nc2ccc3c(c2)OCCO3)c1,i,i,-2%,18µM*
O=C(Nc1nccs1)c1ccc(COc2ccccc2Cl)o1,i,i,-3%,7.1µM*
O=c1c2ccccc2nnn1Cc1ccccn1,i,i,-4%,-11%
O=C(c1cc2ccccc2o1)N1CCN(S(=O)(=O)c2c(F)cccc2F)CC1,i,i,10%,14µM*
Cn1cccc1C(C(=O)NC1CCCCC1)N(C(=O)Cc1cccs1)c1ccc2c(c1)OCO2 (stereo unspecified),i,i,6%,-20%
SMILES,FUS suppressor,Abeta yeast res,aSyn rescue,TDP-43 yeast inh
CN(C)CCCNc1cc(C(C)(C)C)nc2c(-c3ccc(Cl)cc3)cnn12,i,i,-25%,-13%
COc1ccc(NC(=O)CCn2c(=O)c3cccn3c3ccccc32)c(OC)c1,i,i,8%,22µM*
O=C(Nc1cccs1)Nc1ccccc1Cl,i,i,-11%,12%
COc1ccc(Br)cc1C(=O)Nc1nnn(C)n1,i,i,5%,7%
O=C(C1COc2ccccc2O1)N1CCN(c2nc3ccccc3s2)CC1 (stereo unspecified),i,i,7%,11µM*
CC1=C(C(=O)Nc2ccc(C)cc2Cl)C2(CCCCC2)OC1=O,i,i,.,11µM*
O=C(NC(=S)Nc1ccccc1N1CCCC1)c1cccc(F)c1,i,7.9µM*,0%,0%
COc1ccc(C(CNC(=O)c2ccc(OCC3CCCO3)cc2)N2CCOCC2)cc1 (stereo unspecified),i,i,-1%,-2%
COc1ccc(S(=O)(=O)N2CCCC2)cc1NC(=O)c1ccccc1F,i,i,0%,5%
O=C(Cc1cccc(C(F)(F)F)c1)OCN1C(=O)c2ccccc2C1=O,i,i,24%,35µM*
O=C(CSc1c2c(nc3cc(Cl)ccc13)CCCC2)N1CCN(c2ccccc2)CC1,?,i,.,20µM*
N/C(=N\OC(=O)c1cccc(F)c1)c1ccccn1,i,i,-3%,3.2µM*
O=C(NCCc1csc(-c2ccc(F)cc2)n1)c1c(F)cccc1Cl,i,i,.,13µM*
O=C1NC(=O)/C(=C/c2cc3c(cc2Br)OCO3)S1,i,i,-12%,-31%
O=C(c1ccco1)N(Cc1ccc(Cl)cc1)C1CCS(=O)(=O)C1 (stereo unspecified),i,i,1%,-4%
Clc1ccc(-c2csc3ncnc(Sc4nnnn4-c4ccccc4)c23)cc1,.,.,-14%,.
COc1ccc(OCc2cc(-c3ccc(Cl)cc3)no2)cc1,i,i,0%,0%
CCOC(=O)CC[C@H](NC(=O)[C@@H]1CC=C[C@@H]2CCN(Cc3ccc(Cl)cc3)C(=O)[C@@H]21)C(=O)OCC,i,.,.,.
C#CCOCCOCCOCCNc1nc(N2CCN(C(=O)CCCCCCCCCCNC(=O)[C@H](CCCCN)n3cc(CCO)nn3)CC2)nc(N2CCN(C(=O)CCCCCCCCCCNC(=O)[C@@H]([C@H](C)O)n3cc(C)nn3)CC2)n1,?,i,-8%,-1%
Cc1cc(NC(=O)COC(=O)c2ccccc2[N+](=O)[O-])no1,i,i,2%,0%
CC12CCC3C(=CCc4cc(O)ccc43)C1CC(=NO)C2O (stereo unspecified),.,i,6%,19%
CCCCC(C)Sc1nc2c([nH]1)c(=S)n(C)c(=O)n2C (stereo unspecified),.,i,0%,?
CC(C)(Oc1ccc(Cl)cc1)C(=O)Nc1nc2ccc(S(C)(=O)=O)cc2s1,?,i,.,13µM*
CCOc1ccccc1NC(=O)c1cccc(NC(=O)C2CCCC2)c1,i,i,0%,?
CC(/C=N/NC(=O)c1cc(C2CC2)[nH]n1)=C\c1ccccc1,i,i,0%,8%
SMILES,FUS suppressor,Abeta yeast res,aSyn rescue,TDP-43 yeast inh
O=[N+]([O-])c1ccc(N2CCN(Cc3ccccc3)CC2)s1,i,i,-11%,-7%
O=C(Nc1nnc(-c2ccc3c(c2)CCCC3)o1)C1COc2ccccc2O1 (stereo unspecified),i,?,6.3µM*,18µM*
Cc1ccc(Nc2nnc(-c3ccc(C)c(S(=O)(=O)N4CCN(C)CC4)c3)c3ccccc23)cc1,i,i,.,15%
CC(C)(C)c1ccc(C(=O)NNc2cc(N3CCCCC3)nc(N3CCCCC3)n2)cc1,?,i,-2%,-1%
COc1ccc(C(=O)Nc2ccc3c(c2)CCCN3C(=O)c2cccs2)c(OC)c1,?,i,19%,5%
O=C(N/N=C/c1cc([N+](=O)[O-])ccc1O)Nc1ccccc1,i,i,1%,15%[9.22 µM]
Cc1ccccc1CSCCNC(=O)CCSc1ccccc1,i,?,18%,16µM*
COC(=O)N1C(=O)[C@@](c2ccccc2)(C2CCCCC2)N1C(=O)OC,i,i,1%,18µM*

# Screens: PubChem, National Center for Advancing Translational Sciences (NCATS)
